Source: the supplement of paper PMC6555819

Key:
Assay in all cases: PBM binding z-score (relative to random genomic background probes); higher = stronger binding; sequences stand for … in GC…GCGATTGACAGCGTAGAATGAAGG
[1] = test system: RARb homodimer (NR concentration 270 nM)
Outline: (§1)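 Probes were double-stranded and carried 34-nt variable regions with direct-repeat seeds, single-nucleotide variants, half-site ablations and random human genomic background sequences, printed on custom Agilent 4×180K protein-binding microarrays. Arrays were incubated 1 h with ligand-free nuclear receptor dimers in PBS pH 7.4, 2% milk, 0.02% Triton X-100, 1 mM DTT, 0.2 mg/mL BSA and 0.4 mg/ml salmon testes DNA. Antibodies against each partner (one per run) detected binding, and scanned fluorescence was regression-normalized. Binding z-scores use the random background probes as reference.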

[2] = test system: RARg:RXRa (NR concentration 270 nM, RXRa partner concentration 90 nM)
Outline: as §1

[3] = test system: RARg homodimer (NR concentration 270 nM)
Outline: as §1

[4] = test system: RXRa DBDmut IVT, anti-RXR (DBD mutation: RXRa K156A/R161A, NR concentration 90 nM)
Outline: as §1

[5] = test system: RXRa homodimer (NR concentration 180 nM)
Outline: as §1

[6] = test system: THRa:RXRa (NR concentration 90 nM, RXRa partner concentration 90 nM)
Outline: as §1

[7] = test system: THRa homodimer (NR concentration 90 nM)
Outline: as §1

[8] = test system: VDR homodimer (NR concentration 270 nM)
Outline: as §1

Sequence	PBM binding z-score [1]	PBM binding z-score [2]	PBM binding z-score [3]	PBM binding z-score [4]	PBM binding z-score [5]	PBM binding z-score [6]	PBM binding z-score [7]	PBM binding z-score [8]
GCTAGTTGGTCAGTAAAAGGTCGCACACCGGTCG	2.98	2.68	1.8	0.145	1.95	1.61	0.192	0.447
TCATATAGGTAAAGGTGTAAGTCGAACGATATGA	-0.352	0.365	0.406	0.642	0.621	-0.275	-0.761	-0.275
ACTCGGAGGACAAAGGTCAGATCTACGCCAGTGA	4.47	5.88	5.52	1.38	4.78	3.36	0.695	1.27
GCGACTGAGGCATCAGCAGGTTACCATAACTTAA	-0.000366	-0.216	-0.35	-0.168	-0.0735	0.371	-0.148	-0.64
TCTTGGAGATCAGCAGGTTAAGAAAGCTGGCCAA	-0.0506	-0.0345	-0.56	0.285	0.182	0.0283	-0.695	-0.225
CCTCGGAGGACAGAAAGTCAGAGCTGTCCGCTTT	-0.167	-0.265	0.0547	-0.146	-0.788	-0.441	-0.747	-0.657
CGAACGAGGGCATGTGTTGATAGCAAATGCCGAT	0.926	1.08	1.7	2.64	0.745	1.03	0.0176	1.44
TCACCAAGGTGAAGGTCGTTGATCCCTCTGTAGA	1.71	1.55	1.08	0.927	2.01	2.27	0.819	0.342
CTCTAAAGGTCGGTTGAGGTGAGTATACGGATAA	2.4	3.06	3.15	1.52	2.44	5.16	1.17	0.546
CCTATCAGGCCAATCTGGGTCACTCAAGGCTTGA	2.48	1.44	1.71	0.421	1.14	4.02	1.16	-0.0119
AGGCAAAGTTCAGGACGAGGTAACGTAAAGCACG	3.36	4.68	5.16	2.98	3.23	3.87	1.95	2.35
CAAGACAGGTGAGAAGGTAACTCAGCCTCGATTA	0.607	0.784	0.824	-0.536	0.481	0.413	0.475	-0.249
CCGTACGGGTCACTCCAGGTTATAGCATCGGAGT	3.26	4.74	4.74	1.62	5.04	5.05	0.303	1.37
GCTAGTTGGTCAGAAAAAGGTCACACACCGGTCG	5.21	5.28	4.72	0.268	4.82	3.52	1.44	1.71
CCTACTGGGCCAAGGTCAGTGATCAGTCAAAGCA	2.89	2.37	2.48	-0.721	1.4	2.31	1.15	0.568
GCTTGAAGATCAAGGTTAAGAAAGACTAAGCTAA	0.0789	0.319	0.181	-0.437	0.877	1.02	-0.36	-0.116
CCTACTGGGCCATCAGGTCATTGGTATCAACGTT	2.99	1.93	1.66	0.149	0.958	3.33	3.05	1.64
TCTAGTTGGTAACGGAGGTCACACACGACGGGTA	4.04	3.79	3.14	0.917	4.14	3.54	2.41	2.47
CCTACTGCGCCATCAGGTCATTGATATCAACGTT	2.85	1.59	1.53	1.5	1.3	3.49	3.56	2.17

Sequence	PBM binding z-score [1]	PBM binding z-score [2]	PBM binding z-score [3]	PBM binding z-score [4]	PBM binding z-score [5]	PBM binding z-score [6]	PBM binding z-score [7]	PBM binding z-score [8]
CCTAGTCGGTCAGGAGGTCACACACCGGATATGA	4.67	5.93	5.46	0.219	4.75	3.37	2.55	2.83
TGTCTAAGTTCAAAGGTAACGTAAGTATCCACAC	2.69	4.48	3.63	4.28	5.62	3.44	0.485	3.83
ACAGACAGGTGATGAAGGTAACTCTGGCTATCAT	-0.162	0.325	0.249	-0.432	0.387	0.0574	-0.327	-0.648
ACTAGCAGGCCAAGTTTGAGTCACTCAAACAAAG	-0.195	0.0466	0.196	-0.27	-0.333	-0.188	-0.77	-0.27
CCTATTGGGCCACGAAAGGTCATTGATTCAGTGA	4.4	4.95	4.66	0.751	5.29	4.08	0.834	2.26
AGAACGAGGGCAATGAGTTGATAGAACGGGTGGC	0.861	1.14	1.61	2.13	0.744	0.969	-0.182	2.82
CAAACTAGGTCACCAAAGGTCAAAGTCGAATGAC	5.94	7.87	8.54	2.57	7.91	5.17	2.46	3.85
CACACAGGGTCAGCTAGGCCAGAGTAGGGACGGC	3.23	4.52	4.78	1.76	4.03	3.04	0.987	2
TTACGAAGGTGAAGGTCGTTGATCCCTCTGTAGA	1.84	1.38	1.26	0.133	1.93	1.52	0.135	0.942
CCTGCTAGGTCATGGTAAGCTAATCTACAGTATG	2.79	3.8	4.48	1.84	2.62	2.98	1.22	-0.214
ACTATTAGTTGAAACGAGGGCAACCGATAGGTTG	1.25	1.01	1.11	0.84	0.792	3.41	0.358	1.1
CGTGCAAGGTCATAGGAGGTCAGTGAAGACAGAT	5.38	7.04	7.51	4.08	7.22	5.44	2.87	4.63
CCGACTGGTGCAAAGGTTACCATACTCAGTACGA	2.08	2.07	1.32	0.63	2.93	1.45	0.0703	0.351
ACTAGTTGGTCAGCTGAGGTGACACACAATTCGG	1.74	1.34	1.29	-0.108	0.902	4.41	2.03	0.149
TTACCAACGTGAAGGTCGTTGATCCCTCTGTAGA	1.24	0.301	0.15	0.665	1.17	1.04	0.438	1.3
CGTCCAAGGGCAGAGAGGTCAGTGAATGCCGAGT	4.03	3.5	4.06	1.49	2.27	2.68	0.704	3.19
CTCGAAAGGTCGTGCTCAGGTGAGTAAACCAAAC	2.84	5.23	4.05	1.99	4.99	4.08	0.933	0.941
CCAGACAGGTGAGAAGATAACTCAGCCTCGATTA	-0.0712	0.21	0.586	0.0832	0.262	-0.0838	-0.477	-0.188
TAGCGTAGGTCATTGGGCCAGTATAGTACGCATC	2.8	3.98	4.08	0.868	3.6	2.08	-0.396	0.725

Sequence	PBM binding z-score [1]	PBM binding z-score [2]	PBM binding z-score [3]	PBM binding z-score [4]	PBM binding z-score [5]	PBM binding z-score [6]	PBM binding z-score [7]	PBM binding z-score [8]
ACTCGGAGGACAAAAGTCAGAGCTACGCCAGTGA	0.442	0.411	0.784	0.783	0.0563	0.186	-0.517	-0.631
GCTGCTAGGTGAGGTTGGTCAGCTAACGGGTACG	0.45	-0.285	-0.239	-0.389	-0.532	0.337	-0.133	-0.159
CTACCAAGGTGAACAAGGTCGTTCATTACTATTC	2.93	2.18	1.75	2.32	2.27	3.56	2.2	3.38
TAGCCTACGTCATGCGGGCCAGTATAGTGTCGGC	-0.71	-0.452	-0.536	-0.98	-0.341	-1.7	-0.856	-1.16
TTTTGTAGATCAACAGGAGGTTAAGAAAGATCGA	0.787	1.04	0.47	-0.291	1.23	1.23	0.167	0.336
CAAACTAGGTCAAGGTCAAAGGCGGTTTGTGCCA	5.02	6.14	6.63	3.02	5.77	4.38	3.55	3.92
GGAACGAGGGCAATCGAGTTGATAGCATGGCGAT	0.554	1.14	1.22	1.84	0.638	2.64	-0.649	1.87
CCTAGTTGGTTAAGGTCACACACGCTATAGGTAC	4.5	4.48	4.33	2.36	4.63	4.64	6.15	4.12
CGTTACGGGTCACTGACAGGTTATAGCATTTGGA	3.43	5.78	4.8	1.74	5.12	3	0.0977	0.672
CAAACTAGGTCACCGGAAGGTCAAAGACCGCATG	5.49	8.28	7.5	1.49	6.27	4.46	2.95	2.59
GGTATTAGTTGAAAGGGCAACCGAATGATTCTCG	2.53	1.76	1.81	0.965	1.5	1.08	0.579	1.23
CGAACTATGTCATTGACAGGACAGTGAATAGTAA	0.32	0.772	0.637	0.491	0.127	0.297	-0.398	0.0338
CCTACTGGGCAACGAAAGGTCATTGATTCAGTGA	4.44	4.88	4	0.496	4.73	3.09	0.612	2.35
TCGAGTAGGTTACCAATGGGGCATTCAACTTTCT	1.11	1.49	0.547	0.496	1.01	0.551	-0.246	-0.194
GCTCGGAGGACCAGGTCAGAGCTTTGTCCGTAGA	1.34	0.802	0.461	-0.305	0.617	1.73	0.402	-0.425
AGTCAGAGTTCACTAGGTAACGTAAGATTCAGCT	2.83	4.11	4.7	4.73	3.63	1.85	0.172	5.65
TGAATGGGGTTATAAGATCAGGGAACGTTGCAAA	1.49	2.3	0.965	1.6	3.95	2.45	1	1.23
TGAATGAGGTTATAAGATCTGGGAACGTTGCAAA	0.515	1.04	0.631	0.607	1.61	1.67	0.199	0.194
